High-throughput results (PubChem)
Compounds with a hit are over-represented: about 3.2% of the library has one in this group of screens.
KDM4E inh: JMJD2E (human) inhibition; JMJD2E catalytic domain, FDH-coupled NADH fluorescence (FDH is formaldehyde dehydrogenase); 230,000 tested, 1.6% active; AID 2147; Potency, µM (doses to about 57.1 µM), for inactives: at the highest dose activity change, negative = inhibition, actives largely listed as inhibitors; active = well fitted inhibition curve with a large enough effect, not every such curve was filed as active; inconclusive = small, poorly fitted or top-dose-only effect, or another doubt; inactive = no such curve, though single readings can be large or run the other way;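 also: potency is read from the fitted curve at half-maximal effect; 0% = wells with enzyme and -100% = buffer wells without enzyme; nearly all actives have a fitted effect of over 50% in size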
Target sequence (B2RXH2 1-337 limits assumed): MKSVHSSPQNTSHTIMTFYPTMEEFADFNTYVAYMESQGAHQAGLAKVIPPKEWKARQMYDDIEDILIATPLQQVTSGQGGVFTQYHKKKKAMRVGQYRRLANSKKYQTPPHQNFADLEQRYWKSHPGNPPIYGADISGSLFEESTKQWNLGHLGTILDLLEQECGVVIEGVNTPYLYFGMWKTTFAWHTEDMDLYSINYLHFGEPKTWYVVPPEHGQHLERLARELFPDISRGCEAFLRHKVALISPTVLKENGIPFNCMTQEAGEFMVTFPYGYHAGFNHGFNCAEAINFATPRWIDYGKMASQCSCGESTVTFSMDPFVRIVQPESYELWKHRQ
Tau fibril FP: blocks human tau fibril formation measured by polarization. P10636. K18 P301L tau heparin fibrillization, Alexa594 FP, 6 h. Potency, µM (series often up to 57.7 µM), without a hit: top-dose activity, negative = inhibition, hits mostly inhibitors. 280,000 tested, 0.39% active; also: potency is read from the fitted curve at half-maximal effect; % is scaled to controls: 0 for no effect and ±100 for the full control effect; nearly all actives have a fitted effect of over 55% in size
Target sequence (P10636 561-689 P618L limits assumed): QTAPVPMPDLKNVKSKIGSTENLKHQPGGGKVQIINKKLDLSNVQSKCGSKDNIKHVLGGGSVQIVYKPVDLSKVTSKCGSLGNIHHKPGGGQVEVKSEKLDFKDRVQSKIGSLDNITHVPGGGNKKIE
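Recombinant K18 P301L […], labeled with Alexa 594 at 0.24 uM over 15 uM unlabeled; heparin inducer 20 uM final; 37 C, 6 hr; FP endpoint.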
Lamin A splicing: LMNA splicing modulation | HeLa LMNA splicing GFP/RFP minigene ratio, 48 h | Potency, µM (titrated, usually from 46.1 µM), without a hit: at the highest dose ratio change, negative = inhibition, hits mostly inhibitors | 200,000 tested, 0.01% active; active = well fitted inhibition curve with a large enough effect in the signal ratio, with a control signal flat, not every such curve was filed as active; inconclusive = small, poorly fitted or top-dose-only effect, or effect the other way, or a change in a side signal; the % refers to the signal ratio; also: potency is read from the fitted curve at half-maximal effect; % is scaled to controls: 0 for no effect and ±100 for the full control effect
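S3 HeLa cells stably expressing lamin A-EGFP splicing minigene plus DsRed2, 600 cells/well, 48 h compound exposure at 37C. Laser-scanning cytometry; analysed as GFP (500-530 nm)/RFP (575-640 nm) total intensity ratio; 0.5% DMSO vehicle.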
CBFb-RUNX1 inh: inhibitors of human CBF-beta and RUNX1 interaction; Q01196+Q13951; AlphaScreen CBFb-His/RUNX1-biotin binding, biochemical; Potency, µM (top dose mostly 59.8 µM), for the others: top-dose activity, negative = inhibition, most hits filed as inhibitors; 230,000 tested, under 10 active; AID 1477; also: % of control where 0% means no effect
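CBF-beta (His) and RUNX1 (biotin), 30 nM each; 20 min preassociation; + compound, 15 min; + beads 50 ng each (Ni, streptavidin), 90 min; RT; AlphaScreen read.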
Tau fibril ThT: tau fibrillization inhibition (ThT binding); P10636; recombinant tau K18 P301L, heparin-induced fibrillization, ThT fluorescence; Potency, µM (highest dose often 57.4 µM), inactives show top-dose activity, negative = inhibition, hits mostly inhibitors; 270,000 tested, 2.1% active; also: potency is read from the fitted curve at half-maximal effect; % is scaled to controls: 0 for no effect and ±100 for the full control effect; nearly all actives have a fitted effect of over 55% in size
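Recombinant human tau K18 fragment […] carrying P301L, 15 uM unlabeled plus 0.24 uM Alexa 594-labeled, was fibrillized with 20 uM heparin in 100 mM sodium acetate pH 7 for 6 hr at 37 C; 30 uM ThT fluorescence read after 1 hr.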
Tau fluor counter: counter-screen for tau fibril formation inhibitors. Potency, µM (doses to about 57.7 µM), without a hit: top-dose activity change, negative = decrease. tau K18 P301L (four-repeat tau fragment) Alexa594 fluorescence, heparin fibrillization. 280,000 tested, 0.93% active; also: potency is read from the fitted curve at half-maximal effect; % is scaled to controls: 0 for no effect and ±100 for the full control effect; nearly all actives have a fitted effect of over 55% in size
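Human K18 P301L tau (15 uM unlabeled plus 0.24 uM Alexa 594-labeled, final) in 100 mM sodium acetate pH 7 was mixed with compound and 20 uM heparin and incubated 6 hr at 37 C.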
Active calls of the source: *; [ ] = another dose, or the depositor's remark. Unless noted, calls follow the shape of the dose curve; as a rule, active = well fitted curve in the direction sought with a large enough effect; inconclusive = small, poorly fitted or top-dose-only effect, or another doubt; inactive = no such curve, though single readings can be large; an effect the other way counts as inactive or inconclusive.

O=[N+]([O-])c1ccc(O)c(/C=N/n2c(CO)nc3ccccc32)c1 was read as KDM4E inh 3%, Tau fibril FP 7%, CBFb-RUNX1 inh 0%, Tau fibril ThT inconclusive and Tau fluor counter -8%.
For O=C1/C(=C/c2ccccc2O)SC(=S)N1Cc1cccnc1 the results were KDM4E inh -20%, Tau fibril FP -15%, Lamin A splicing inconclusive, CBFb-RUNX1 inh -13%, Tau fibril ThT inconclusive and Tau fluor counter -10%.
O=C(/C=C/Nc1cccc(F)c1)c1ccco1 was read as KDM4E inh -24%, Tau fibril FP -5%, Lamin A splicing 13%, CBFb-RUNX1 inh 1%, Tau fibril ThT inconclusive and Tau fluor counter -17%.
COc1ccc(/C=C(\C#N)c2nc3ccc(C)cc3[nH]2)cc1Oc1ccc(C(F)(F)F)cc1[N+](=O)[O-] was read as KDM4E inh 9%, Tau fibril FP -8%, Lamin A splicing -6%, CBFb-RUNX1 inh -1%, Tau fibril ThT inconclusive and Tau fluor counter -24%.
`CCOC(=O)c1ccc(CN(Cc2ccccc2)S(=O)(=O)c2ccc(C)cc2)cc1` gave Tau fibril FP -3%, Lamin A splicing -5%[46 µM], Tau fibril ThT 10% and Tau fluor counter -2%.
For N#C/C(=C\c1coc2ccc(O)cc2c1=O)C(=O)Nc1nc2ccccc2s1 the results were KDM4E inh inconclusive, Tau fibril FP inconclusive, CBFb-RUNX1 inh -11%, Tau fibril ThT 18µM* and Tau fluor counter 28µM*[quencher].
For O=C1C(Cl)=C(Nc2ccccc2O)C(=O)N1c1ccccc1 the results were KDM4E inh inconclusive, Tau fibril FP inconclusive, Lamin A splicing -19%, CBFb-RUNX1 inh 0%, Tau fibril ThT 14µM* and Tau fluor counter inconclusive.
Screening COc1ccc2c(Sc3ccc(C)cc3)c(C(=O)NCc3ccc(F)cc3)[nH]c2c1 returned Tau fibril FP -1%, Tau fibril ThT -1% and Tau fluor counter -6%.
`CC(O)CNc1nc2sc3c(c2c(=O)n1CCc1ccccc1)CCCCC3` (stereo unspecified) gave KDM4E inh -14%, Tau fibril FP 12%, Lamin A splicing inconclusive, CBFb-RUNX1 inh -3%, Tau fibril ThT inconclusive and Tau fluor counter 10µM*[quencher].
Cc1[nH]n(-c2ccc([N+](=O)[O-])cc2)c(=O)c1C=NCCc1c(C)[nH]c2ccccc12 was read as KDM4E inh -4%, Tau fibril FP inconclusive, Lamin A splicing -1%, CBFb-RUNX1 inh 4%, Tau fibril ThT inconclusive and Tau fluor counter 22µM*[quencher].
`O=C(O)c1cccc(-c2ccc(/C=c3/sc4nc5ccccc5n4c3=O)o2)c1` gave KDM4E inh -20%, Tau fibril FP 8%, CBFb-RUNX1 inh inconclusive, Tau fibril ThT inconclusive and Tau fluor counter -7%.
For COc1cc(/C=C/c2ccc3c([N+](=O)[O-])cccc3n2)ccc1OCC(=O)O the results were KDM4E inh -3%, Tau fibril FP -1%, CBFb-RUNX1 inh -1%, Tau fibril ThT 3.2µM* and Tau fluor counter -16%.
`O=C(CCCCCNC(=O)c1ccccc1)N/N=C/c1ccccc1O` gave KDM4E inh 25µM*, Tau fibril FP 0%, Lamin A splicing -19%, CBFb-RUNX1 inh 3%, Tau fibril ThT -16% and Tau fluor counter -17%.
`Cc1cc(/C=C2/NC(=O)N(c3ccccc3)C2=O)c(C)n1C(C)C` gave KDM4E inh 22µM*, Tau fibril FP 4%, Lamin A splicing inconclusive, CBFb-RUNX1 inh -10%, Tau fibril ThT inconclusive and Tau fluor counter -22%.
